Measured values from PubChem BioAssay (NCATS).
“And” between values parts separate entries of the source, which are not always exact repeats. Equal values may be shown once. Records with an inconclusive call do not appear. A call without a number means that no potency is given here. The source made the active and inactive calls. The call rests on the fitted dose curve; in most records, active means well fitted cell-killing curve with a large enough effect; inconclusive means small, poorly fitted or top-dose-only effect, or effect the other way; inactive means flat fitted curve, though single readings scatter.

What follows are molecules tested on Es-2 (assay: Primary qHTS to identify gynecologic anti-cancer compounds using libraries of approved drugs and bioactive compounds (AID 1345084; further: nearly all actives have a fitted effect of over 55% in size)). Settings: Gynecologic cancer cell panel viability, ATPlite luminescence, 48 h; series mostly up to 57.5 µM.
In short: (§1)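 Cells, 1,000 per well, were allowed to settle for 16 h at 37 C before compound addition. Five concentrations were tested for 48 h, and viability was read by ATPlite luminescence after 15 min at room temperature.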
Potency means the concentration at half of the fitted maximal effect.

**Q.** CCCCCCCCCCCCCCCCCC(=O)OCC(O)CO (configuration not stated) was tested. Which Potency did it give?
**A.** inactive

**Q.** For CN1[C@@H]2CC[C@H]1CC(OC(=O)c1c[nH]c3ccccc13)C2 (some centres not stated), which Potency is on record?
**A.** inactive

**Q.** With CCCOC(C(=O)OC1CCN(C)CC1)(c1ccccc1)c1ccccc1 as the molecule, how does the Potency read?
**A.** inactive

**Q.** Which Potency does the source give for CO/N=C1\CN(c2nc3c(cc2F)c(=O)c(C(=O)O)cn3C2CC2)CC1CN (configuration not stated) here?
**A.** inactive

**Q.** Which Potency does the source give for COc1cc2c(cc1OC)C(C(C(=O)N(CCc1ccc(OC)c(OC)c1OC)CCc1ccc(OC)c(OC)c1OC)c1ccccc1)=NCC2 (configuration not stated) here?
**A.** inactive

**Q.** Which Potency does the source give for Oc1c(Cl)cc(Cl)cc1Sc1cc(Cl)cc(Cl)c1O here?
**A.** inactive

**Q.** O=C1c2ccccc2C(=O)C1c1ccccc1 was tested. Which Potency did it give?
**A.** inactive

**Q.** Which Potency does the source give for Cc1ccc(O)c2ncccc12 here?
**A.** inactive

**Q.** With O=C(Nc1ccc(Oc2ccc(Cl)cc2)c(Cl)c1)c1cc(I)cc(I)c1O as the molecule, how does the Potency read?
**A.** inactive

**Q.** How did the Potency turn out when CC(=O)[C@H]1CC[C@H]2[C@@H]3C[C@H](C)C4=CC(=O)CC[C@]4(C)[C@H]3[C@@H](O)C[C@]12C was run?
**A.** inactive

**Q.** With O=C(OCC(O)CO)c1ccccc1Nc1ccnc2cc(Cl)ccc12 (configuration not stated) as the molecule, how does the Potency read?
**A.** inactive

**Q.** Which Potency does the source give for CCN1CCC[C@H]1CNC(=O)c1c(OC)ccc(Br)c1OC here?
**A.** inactive

**Q.** For CC(C)COC(=O)c1ccc(N)cc1, which Potency is on record?
**A.** inactive

**Q.** For O=C1OCCN1/N=C/c1ccc([N+](=O)[O-])o1, which Potency is on record?
**A.** inactive

**Q.** Oc1ccc(O)cc1 was tested. Which Potency did it give?
**A.** inactive

**Q.** How did the Potency turn out when C[C@]12C=CC(=O)C=C1CC[C@@H]1[C@@H]2[C@@H](O)C[C@@]2(C)[C@H]1CC[C@]2(O)C(=O)CO was run?
**A.** inactive

**Q.** How did the Potency turn out when O=C1OC(c2ccc(O)cc2)(c2ccc(O)cc2)c2ccccc21 was run?
**A.** inactive

**Q.** Which Potency does the source give for NCCc1ccn[nH]1 here?
**A.** inactive

**Q.** For COc1cccc2c1C(=O)c1c(O)c3c(c(O)c1C2=O)C[C@@](O)(C(=O)CO)C[C@@H]3O[C@H]1C[C@H](N)[C@H](O)[C@H](C)O1, which Potency is on record?
**A.** 10 µM (active)

**Q.** For COC1=CC(=O)C[C@@H](C)[C@]12Oc1c(Cl)c(OC)cc(OC)c1C2=O, which Potency is on record?
**A.** inactive

**Q.** With CC(CCc1ccccc1)NCC(O)c1ccc(O)c(C(N)=O)c1 (configuration not stated) as the molecule, how does the Potency read?
**A.** inactive

**Q.** Which Potency does the source give for C#C[C@]1(O)CC[C@H]2[C@@H]3CCc4cc(OC5CCCC5)ccc4[C@H]3CC[C@@]21C here?
**A.** inactive

**Q.** How did the Potency turn out when CCCCC1=NC2(CCCC2)C(=O)N1Cc1ccc(-c2ccccc2-c2nn[nH]n2)cc1 was run?
**A.** inactive

**Q.** Which Potency does the source give for O=C(CCN1CCC(c2ccccc2)C1)c1ccc2c(c1)OCCO2 (configuration not stated) here?
**A.** inactive

**Q.** How did the Potency turn out when C=CCc1ccc(O)c(OC)c1 was run?
**A.** inactive

**Q.** With C[C@]12CC[C@@H]3c4ccc(O)cc4CC[C@H]3[C@@H]1C[C@@H](O)[C@@H]2O as the molecule, how does the Potency read?
**A.** inactive

**Q.** O=c1[nH]c(=O)n([C@H]2CCCO2)cc1F was tested. Which Potency did it give?
**A.** inactive

**Q.** For C[C@]12CC[C@H]3[C@@H](CCC4=CC(=O)CC[C@@]43C)[C@@H]1CC[C@@H]2C(=O)CO, which Potency is on record?
**A.** inactive

**Q.** CC(=O)OCC(=O)NCCCOc1cccc(CN2CCCCC2)c1 was tested. Which Potency did it give?
**A.** inactive

**Q.** With OC[C@H]1O[C@@H](n2cnc3c(=S)nc[nH]c32)[C@H](O)[C@@H]1O as the molecule, how does the Potency read?
**A.** 3.55 µM (active)

**Q.** How did the Potency turn out when CCCCOc1ccc(OCCCN2CCOCC2)cc1 was run?
**A.** inactive

**Q.** Which Potency does the source give for CC(C)n1nc(-c2cc3cc(O)ccc3[nH]2)c2c(N)ncnc21 here?
**A.** 3.16 µM (active) and 2.24 µM (active)

**Q.** CCCN1CCCC[C@H]1C(=O)Nc1c(C)cccc1C was tested. Which Potency did it give?
**A.** inactive

**Q.** CC(=O)Oc1ccc2c(c1)CC[C@@H]1[C@@H]2CC[C@]2(C)[C@@H](O)CC[C@@H]12 was tested. Which Potency did it give?
**A.** inactive

**Q.** Which Potency does the source give for CC(C)(C)NC(=O)[C@@H]1CN(Cc2cccnc2)CCN1C[C@@H](O)C[C@@H](Cc1ccccc1)C(=O)N[C@H]1c2ccccc2C[C@H]1O here?
**A.** inactive

**Q.** For CC(Cc1cccc(C(F)(F)F)c1)NCCOC(=O)c1ccccc1 (configuration not stated), which Potency is on record?
**A.** inactive

The molecules below were run on HeLa in the same assay as above. Settings: Gynecologic cancer cell panel viability, ATPlite luminescence, 48 h; series mostly up to 57.5 µM.
In short: as §1

**Q.** CCCCCCCCCCCCCCCCCC(=O)OCC(O)CO (configuration not stated) was tested. Which Potency did it give?
**A.** inactive

**Q.** For CN1[C@@H]2CC[C@H]1CC(OC(=O)c1c[nH]c3ccccc13)C2 (some centres not stated), which Potency is on record?
**A.** inactive

**Q.** CCCOC(C(=O)OC1CCN(C)CC1)(c1ccccc1)c1ccccc1 was tested. Which Potency did it give?
**A.** inactive

**Q.** For CO/N=C1\CN(c2nc3c(cc2F)c(=O)c(C(=O)O)cn3C2CC2)CC1CN (configuration not stated), which Potency is on record?
**A.** inactive

**Q.** Which Potency does the source give for COc1cc2c(cc1OC)C(C(C(=O)N(CCc1ccc(OC)c(OC)c1OC)CCc1ccc(OC)c(OC)c1OC)c1ccccc1)=NCC2 (configuration not stated) here?
**A.** inactive

**Q.** With Oc1c(Cl)cc(Cl)cc1Sc1cc(Cl)cc(Cl)c1O as the molecule, how does the Potency read?
**A.** inactive

**Q.** With O=C1c2ccccc2C(=O)C1c1ccccc1 as the molecule, how does the Potency read?
**A.** inactive

**Q.** With Cc1ccc(O)c2ncccc12 as the molecule, how does the Potency read?
**A.** inactive

**Q.** O=C(Nc1ccc(Oc2ccc(Cl)cc2)c(Cl)c1)c1cc(I)cc(I)c1O was tested. Which Potency did it give?
**A.** inactive

**Q.** Which Potency does the source give for CC(=O)[C@H]1CC[C@H]2[C@@H]3C[C@H](C)C4=CC(=O)CC[C@]4(C)[C@H]3[C@@H](O)C[C@]12C here?
**A.** 15.8 µM (active)

**Q.** O=C(OCC(O)CO)c1ccccc1Nc1ccnc2cc(Cl)ccc12 (configuration not stated) was tested. Which Potency did it give?
**A.** inactive

**Q.** With CCN1CCC[C@H]1CNC(=O)c1c(OC)ccc(Br)c1OC as the molecule, how does the Potency read?
**A.** inactive

**Q.** How did the Potency turn out when CC(C)COC(=O)c1ccc(N)cc1 was run?
**A.** inactive

**Q.** With O=C1OCCN1/N=C/c1ccc([N+](=O)[O-])o1 as the molecule, how does the Potency read?
**A.** inactive

**Q.** Oc1ccc(O)cc1 was tested. Which Potency did it give?
**A.** inactive

**Q.** C[C@]12C=CC(=O)C=C1CC[C@@H]1[C@@H]2[C@@H](O)C[C@@]2(C)[C@H]1CC[C@]2(O)C(=O)CO was tested. Which Potency did it give?
**A.** inactive

**Q.** How did the Potency turn out when O=C1OC(c2ccc(O)cc2)(c2ccc(O)cc2)c2ccccc21 was run?
**A.** inactive

**Q.** Which Potency does the source give for NCCc1ccn[nH]1 here?
**A.** inactive

**Q.** For COc1cccc2c1C(=O)c1c(O)c3c(c(O)c1C2=O)C[C@@](O)(C(=O)CO)C[C@@H]3O[C@H]1C[C@H](N)[C@H](O)[C@H](C)O1, which Potency is on record?
**A.** 22.4 µM (active)

**Q.** With COC1=CC(=O)C[C@@H](C)[C@]12Oc1c(Cl)c(OC)cc(OC)c1C2=O as the molecule, how does the Potency read?
**A.** inactive

**Q.** Which Potency does the source give for CC(CCc1ccccc1)NCC(O)c1ccc(O)c(C(N)=O)c1 (configuration not stated) here?
**A.** inactive

**Q.** C#C[C@]1(O)CC[C@H]2[C@@H]3CCc4cc(OC5CCCC5)ccc4[C@H]3CC[C@@]21C was tested. Which Potency did it give?
**A.** inactive

**Q.** Which Potency does the source give for CCCCC1=NC2(CCCC2)C(=O)N1Cc1ccc(-c2ccccc2-c2nn[nH]n2)cc1 here?
**A.** inactive

**Q.** O=C(CCN1CCC(c2ccccc2)C1)c1ccc2c(c1)OCCO2 (configuration not stated) was tested. Which Potency did it give?
**A.** inactive

**Q.** C=CCc1ccc(O)c(OC)c1 was tested. Which Potency did it give?
**A.** inactive

**Q.** For C[C@]12CC[C@@H]3c4ccc(O)cc4CC[C@H]3[C@@H]1C[C@@H](O)[C@@H]2O, which Potency is on record?
**A.** 31.6 µM (active)

**Q.** With O=c1[nH]c(=O)n([C@H]2CCCO2)cc1F as the molecule, how does the Potency read?
**A.** inactive

**Q.** Which Potency does the source give for C[C@]12CC[C@H]3[C@@H](CCC4=CC(=O)CC[C@@]43C)[C@@H]1CC[C@@H]2C(=O)CO here?
**A.** 3.55 µM (active)

**Q.** For CC(=O)OCC(=O)NCCCOc1cccc(CN2CCCCC2)c1, which Potency is on record?
**A.** inactive

**Q.** OC[C@H]1O[C@@H](n2cnc3c(=S)nc[nH]c32)[C@H](O)[C@@H]1O was tested. Which Potency did it give?
**A.** 3.16 µM (active)

**Q.** CCCCOc1ccc(OCCCN2CCOCC2)cc1 was tested. Which Potency did it give?
**A.** inactive

**Q.** Which Potency does the source give for CC(C)n1nc(-c2cc3cc(O)ccc3[nH]2)c2c(N)ncnc21 here?
**A.** 17.8 µM (active) and 14.1 µM (active)

**Q.** For CCCN1CCCC[C@H]1C(=O)Nc1c(C)cccc1C, which Potency is on record?
**A.** inactive

**Q.** With CC(=O)Oc1ccc2c(c1)CC[C@@H]1[C@@H]2CC[C@]2(C)[C@@H](O)CC[C@@H]12 as the molecule, how does the Potency read?
**A.** 6.31 µM (active)

**Q.** For CC(C)(C)NC(=O)[C@@H]1CN(Cc2cccnc2)CCN1C[C@@H](O)C[C@@H](Cc1ccccc1)C(=O)N[C@H]1c2ccccc2C[C@H]1O, which Potency is on record?
**A.** inactive

**Q.** With CC(Cc1cccc(C(F)(F)F)c1)NCCOC(=O)c1ccccc1 (configuration not stated) as the molecule, how does the Potency read?
**A.** inactive
